Laboratory results published in the supplement of paper PMC3334620.
Over roughly 33,000 sequences, “E-score (-0.5 to 0.5)” has its median near -0.04; the highest 2% begin near 0.36. This excerpt belongs to a sample that is enriched for the highest values.

Molecular target: T1, Hmlalpha2 (UniProt P0CY09)
T1 sequence: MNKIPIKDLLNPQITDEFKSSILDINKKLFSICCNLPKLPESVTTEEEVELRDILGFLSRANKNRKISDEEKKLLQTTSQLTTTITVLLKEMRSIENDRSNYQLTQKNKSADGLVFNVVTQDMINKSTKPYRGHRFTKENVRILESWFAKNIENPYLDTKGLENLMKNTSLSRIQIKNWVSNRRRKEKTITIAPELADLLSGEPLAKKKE
Assay: PBM E-score (8-mer binding enrichment) (E-score (-0.5 to 0.5)); higher = stronger / more preferred TF binding
Conditions: protein concentration: 200 nM; construct: GST-full length
Protocol: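 Universal 'all 10-mer' protein binding microarrays (Agilent AMADID 015681) probed with GST-tagged S. cerevisiae TFs (full-length or DBD) made by in vitro transcription/translation (PURExpress), about 100-200 nM. Bound TF was detected with fluorescent anti-GST. Each ungapped 8-mer (which stands for itself and its reverse complement) is scored by the PBM enrichment score (E-score), a modified Wilcoxon-Mann-Whitney statistic from -0.5 to +0.5, computed with the Universal PBM Analysis Suite. Scale: above 0.35 generally sequence-specific binding.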

In order of rising “PBM E-score” value:
1. ACCGAGGC  -0.359
2. AGCCCTCC  -0.312
3. GGCGGTCA  -0.283
4. CTGCCTGC  -0.252
5. CTGCCAGA  -0.232
6. ATGCCTAC  -0.224
7. ACCACGGG  -0.213
8. ATCACGGA  -0.189
9. AGCCATCG  -0.171
10. CCAAGTGC  -0.171
11. CTAGGCGC  -0.158
12. CAGTACCG  -0.142
13. ACCACGGT  -0.134
14. GGAAGGTA  -0.132
15. CTCTGCCC  -0.109
16. GACCTCCA  -0.0969
17. CTTTGGTC  -0.0966
18. AGCAATGG  -0.0784
19. CTTAACCC  -0.0467
20. GTAGCGGA  -0.0459
21. CCCGATTC  -0.0455
22. ACCATTAG  -0.0407
23. ACGATTCC  -0.04
24. AGACTAAA  -0.0357
25. CTTCAAAC  -0.0259
26. ACAAAGGG  -0.0246
27. GGTTGAAA  -0.0197
28. ATCCCTAG  -0.00744
29. CAAGAGCA  -0.00496
30. ATTAACGG  -0.00314
31. CCATCTAC  0.0186
32. TGATGCAA  0.0282
33. GGGCAGAA  0.0375
34. AAGAGTAC  0.0432
35. AGTTGAAA  0.0609
36. GTTATCCA  0.0731
37. CACACGGA  0.0896
38. CAGGCGAA  0.0909
39. AGATGTAG  0.094
40. CGATGTGA  0.105
41. AATTCTTG  0.12
42. GGATGTCA  0.133
43. ATCAACAG  0.136
44. CATACCAA  0.141
45. ATCAACCC  0.144
46. CACGGTGA  0.155
47. TGCTGTAA  0.17
48. CATACCCA  0.182
49. AACACCGA  0.193
50. CACACGGG  0.218
51. CGATGTAC  0.221
52. GACACGGA  0.224
53. GGATGTAC  0.225
54. CGTTGTAG  0.242
55. AGTTGTAA  0.248
56. AGATGTAT  0.251
57. ACTAACAA  0.253
58. AGCAACAC  0.26
59. ATTAACAG  0.261
60. CGTTGTAC  0.278
61. GTTAACCA  0.285
62. CTCAACAA  0.302
63. ATCAACAA  0.306
64. CTTAACAA  0.307
65. AATAATAA  0.311
66. ATTAACGA  0.317
67. GGTTGTAA  0.342
68. GTCAACAC  0.358
69. AACACGGC  0.359
70. GTTAACTA  0.362
71. GTTAACAA  0.366
72. CGTTGTAA  0.368
73. TGTTGAAA  0.37
74. ATTAACGC  0.372
75. AACACGGA  0.374
76. AGATGTAA  0.382
77. CTCAACAC  0.382
78. AACACGGG  0.387
79. TGATGTAA  0.389
80. GGATGTAA  0.397
81. ATCAACAC  0.399
82. TGTTGTAA  0.401
83. AACACGGT  0.402
84. ATTAACAA  0.415
85. CGATGTAA  0.417
86. CTTAACAC  0.419
87. ATCAACAT  0.44
88. TACACGGA  0.447
